For eight molecules, outcome and AC50 results are on record in PubChem BioAssay (EPA / NIEHS).

Read-out in test [1]: Monokine induced gamma interferon (MIG), CXCL9 (gene 4283)
The experiment in a line: BSK_SAg_MIG: BioMAP Diversity Plus: SAg Assay for Monokine induced gamma interferon (MIG) Biomarker Activity (AID 2283092). The settings on record: primary human HUVEC with PBMC; actives raise or lower the signal. The gist of the method:
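ELISA readout of MIG/CXCL9; primary human umbilical vein endothelial cells co-cultured with peripheral blood mononuclear cells; 24 h post-dose; gain/loss fit vs DMSO baseline.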

The nature of test [2]: BSK_SAg_PBMCCytotoxicity: PBMC Cytotoxicity Assessment in the BioMAP Diversity Plus: SAg Assay (AID 2283093).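 For AC50: PBMC superantigen activated with SEB plus TSST-1 one hour after compound addition.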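 Note: fitted both ways against DMSO so a hit may be loss or gain of signal.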 The settings on record: primary human HUVEC with PBMC. The gist of the method: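 PBMC viability by Alamar Blue reduction, fluorescence read at 546/580 nm after 6 h dye exposure. Cells were dosed 1 h before SEB plus TSST-1 activation (20 ng/mL final each), then held 90 h; endothelial/PBMC human co-culture.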

Read-out in test [3]: Interleukin-8 (IL8), CXCL8 (gene 3576)
The experiment in a line: BSK_SAg_IL8: BioMAP Diversity Plus: SAg Assay for Interleukin-8 (IL8) Biomarker Activity (AID 2283094). The settings on record: primary human HUVEC with PBMC; actives raise or lower the signal. The gist of the method: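 Chemicals were dosed onto a human endothelial–PBMC co-culture, and IL-8 was quantified by ELISA after 24 h. Both increases and decreases were fitted relative to DMSO.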

Test [4] can be described thus: BSK_SAg_Proliferation: Cell Proliferation Assessment in the BioMAP Diversity Plus: SAg Assay (AID 2283095).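 Note: relative cell number as total protein by SRB absorbance in sub-confluent culture.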 The settings on record: primary human HUVEC with PBMC. The gist of the method:
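Absorbance of sulforhodamine B at 560 nm reports total protein in a human vascular endothelial/PBMC co-culture after 96 h chemical exposure. Gain or loss of signal is fitted in both directions against DMSO.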

Test [5] concerns the target human CYP19A1, CYP19A1 (gene 1588) (UniProt P11511). The experiment in a line: NVS_ADME_hCYP19A1: NovaScreen (NVS) CYP450-related Enzyme Activity (ADME) Assay for human CYP19A1 (AID 2283098; active = hit-call score of the fitted dose curve at least 0.9, where 1 is the maximum). The gist of the method: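 Fluorescence intensity read-out; activity taken as signal loss relative to acetonitrile vehicle. Extracted enzyme, specific substrate, no cells, 0.5 h exposure. Duplicate single-point screen at 10 uM, then concentration–response follow-up for actives.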

Test [6] deals with human CYP1A2, CYP1A2 (gene 1544) (UniProt P05177). Nature of the test: NVS_ADME_hCYP1A2: NovaScreen (NVS) CYP450-related Enzyme Activity (ADME) Assay for human CYP1A2 (AID 2283102; active = hit-call score of the fitted dose curve at least 0.9, where 1 is the maximum;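 note: potency for inhibition since loss of fluorescence marks reduced CYP1A2 activity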). The gist of the method:
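Inhibition scored as decrease in fluorescent product versus acetonitrile negative control. Enzyme: insect-cell recombinant human CYP1A2, substrate-specific, cell-free. Reading at 0.5 h; 10 uM duplicate initial screen with positive and negative controls on every plate.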

For test [7], the target named is human CYP2C9, CYP2C9 (gene 1559) (UniProt P11712). Nature of the test: NVS_ADME_hCYP2C9: NovaScreen (NVS) CYP450-related Enzyme Activity (ADME) Assay for human CYP2C9 (AID 2283108; active = hit-call score of the fitted dose curve at least 0.9, where 1 is the maximum). The method, boiled down: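 Recombinant human CYP2C9 expressed in SF9 cells, fluorogenic substrate, fluorescence read 0.75 h after dosing. Chemicals first run in duplicate at 10 uM, with actives followed in concentration series; loss of signal versus acetonitrile baseline.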

Test [8] concerns the target Cytochrome P450 2C19 (Homo sapiens) (UniProt P33261). The experiment in a line: NVS_ADME_hCYP2C19: NovaScreen (NVS) CYP450-related Enzyme Activity (ADME) Assay for human CYP2C19 (AID 2283113; active = hit-call score of the fitted dose curve at least 0.9, where 1 is the maximum;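 note: potency for inhibition seen as loss of fluorescent signal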). The method, boiled down: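 Biochemical CYP2C19 inhibition screen: insect-cell recombinant protein plus fluorescent substrate, 1 h, fluorescence intensity. Acetonitrile defined baseline activity. Single 10 uM concentration in duplicate, with concentration-response follow-up for actives.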

Test [9] concerns the target Cytochrome P450 2C18 (Homo sapiens) (UniProt P33260). The experiment in a line: NVS_ADME_hCYP2C18: NovaScreen (NVS) CYP450-related Enzyme Activity (ADME) Assay for human CYP2C18 (AID 2283103). The gist of the method:
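Enzyme activity measured by fluorescence 0.5 h after compound addition, using recombinant CYP2C18 and a specific substrate. Actives from duplicate 10 uM screening were retested in concentration series (top 20 uM); acetonitrile served as negative baseline.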

A short description of test [10]: BSK_SAg_SRB: Viability Assessment in the BioMAP Diversity Plus: SAg Assay (AID 2283096).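 Note: cells read one day after compound addition; hits may be either gain or loss of signal compared with DMSO.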 The settings on record: primary human HUVEC with PBMC. The gist of the method:
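Compounds were added to a human vascular co-culture of umbilical vein endothelium and PBMC. After 24 h, parallel cultures were fixed with 10% TCA, stained with 0.1% sulforhodamine B and read at 560 nm. Gain or loss of signal was fitted relative to DMSO.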

The target of test [11] is rat CYP2A1, Cyp2a1 (gene 24894) (UniProt P11711). Nature of the test: NVS_ADME_rCYP2A1: NovaScreen (NVS) CYP450-related Enzyme Activity (ADME) Assay for rat CYP2A1 (AID 2283114). The gist of the method: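 Cell-free fluorescence enzyme-activity read on recombinant rat CYP2A1, taken 0.75 h post-dosing. Compounds were screened in duplicate at 10 uM, then hits tested in concentration series (max 20 uM); inhibition scored relative to acetonitrile baseline.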

For test [12], the target named is human CYP1A1, CYP1A1 (gene 1543) (UniProt P04798). The experiment in a line: NVS_ADME_hCYP1A1: NovaScreen (NVS) CYP450-related Enzyme Activity (ADME) Assay for human CYP1A1 (AID 2283100; active = hit-call score of the fitted dose curve at least 0.9, where 1 is the maximum). The method, boiled down:
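Inhibition of recombinant CYP1A1 turnover was assessed fluorometrically in a biochemical format 1 h after compound exposure. Testing began at 10 uM in duplicate and progressed to concentration series reaching 20 uM, with on-plate positive and negative controls.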

For test [13], the target named is human CYP2J2, CYP2J2 (gene 1573) (UniProt P51589). The experiment in a line: NVS_ADME_hCYP2J2: NovaScreen (NVS) CYP450-related Enzyme Activity (ADME) Assay for human CYP2J2 (AID 2283106; active = hit-call score of the fitted dose curve at least 0.9, where 1 is the maximum). The gist of the method:
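Chemicals were first tested at 10 uM in duplicate, and hits meeting criteria such as 30% inhibition were run in singleton concentration series with a 20 uM top concentration. Enzyme activity of recombinant CYP2J2 was measured by fluorescence after 1 h, relative to acetonitrile.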

The target of test [14] is human CYP2D6, CYP2D6 (gene 1565) (UniProt P10635). The experiment in a line: NVS_ADME_hCYP2D6: NovaScreen (NVS) CYP450-related Enzyme Activity (ADME) Assay for human CYP2D6 (AID 2283107; active = hit-call score of the fitted dose curve at least 0.9, where 1 is the maximum). The gist of the method: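 Biochemical fluorescence assay, insect-cell-derived enzyme. Read at 1 h; inhibition taken from loss of signal against acetonitrile. Screened at 10 uM in duplicate, with concentration series for actives.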

Test [15] addresses human CYP2B6, CYP2B6 (gene 1555) (UniProt P20813). Nature of the test: NVS_ADME_hCYP2B6: NovaScreen (NVS) CYP450-related Enzyme Activity (ADME) Assay for human CYP2B6 (AID 2283101; active = hit-call score of the fitted dose curve at least 0.9, where 1 is the maximum). The method, boiled down: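 Fluorescence-based enzyme activity of recombinant human CYP2B6, measured 1 h post-dose against acetonitrile vehicle baseline. Screened at a single concentration of 10 uM in duplicate before concentration-response follow-up.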

Structures are written as SMILES. Records with an inconclusive call do not appear. Activity calls are given as the source filed them. Rule for the calls, unless noted: active = hit-call score of the fitted dose curve at least 0.9, where 1 is the maximum; inactive = score below 0.9.

human CYP19A1, CYP19A1 (gene 1588), sequence (P11511 whole entry, looked up): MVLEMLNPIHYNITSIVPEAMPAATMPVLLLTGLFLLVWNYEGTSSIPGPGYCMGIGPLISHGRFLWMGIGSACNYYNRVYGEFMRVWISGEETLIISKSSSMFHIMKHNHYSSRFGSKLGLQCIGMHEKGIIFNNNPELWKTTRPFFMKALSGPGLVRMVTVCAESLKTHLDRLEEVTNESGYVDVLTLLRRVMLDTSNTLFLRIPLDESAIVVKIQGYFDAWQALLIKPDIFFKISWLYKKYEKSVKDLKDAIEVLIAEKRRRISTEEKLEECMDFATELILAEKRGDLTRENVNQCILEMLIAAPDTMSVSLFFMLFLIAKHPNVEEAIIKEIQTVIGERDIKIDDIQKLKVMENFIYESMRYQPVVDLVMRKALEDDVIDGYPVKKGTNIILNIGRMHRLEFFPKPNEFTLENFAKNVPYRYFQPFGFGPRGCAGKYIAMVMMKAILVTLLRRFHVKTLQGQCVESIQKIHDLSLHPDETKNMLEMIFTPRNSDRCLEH
Cytochrome P450 2C18 (Homo sapiens), sequence (P33260 whole entry, looked up): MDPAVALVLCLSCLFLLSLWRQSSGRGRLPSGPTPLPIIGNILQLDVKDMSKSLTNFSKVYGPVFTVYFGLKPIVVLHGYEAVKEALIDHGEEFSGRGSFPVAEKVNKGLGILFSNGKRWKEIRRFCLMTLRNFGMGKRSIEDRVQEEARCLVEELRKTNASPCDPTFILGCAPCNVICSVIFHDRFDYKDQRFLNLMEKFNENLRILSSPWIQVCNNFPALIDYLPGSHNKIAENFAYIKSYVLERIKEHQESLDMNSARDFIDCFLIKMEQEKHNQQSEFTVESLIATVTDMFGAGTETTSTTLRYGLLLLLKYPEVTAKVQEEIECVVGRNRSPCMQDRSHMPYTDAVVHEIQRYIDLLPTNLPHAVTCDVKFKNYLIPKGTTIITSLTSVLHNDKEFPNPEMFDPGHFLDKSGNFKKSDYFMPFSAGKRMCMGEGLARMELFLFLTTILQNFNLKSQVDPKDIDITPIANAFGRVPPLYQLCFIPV
human CYP2C9, CYP2C9 (gene 1559), sequence (P11712 whole entry, looked up): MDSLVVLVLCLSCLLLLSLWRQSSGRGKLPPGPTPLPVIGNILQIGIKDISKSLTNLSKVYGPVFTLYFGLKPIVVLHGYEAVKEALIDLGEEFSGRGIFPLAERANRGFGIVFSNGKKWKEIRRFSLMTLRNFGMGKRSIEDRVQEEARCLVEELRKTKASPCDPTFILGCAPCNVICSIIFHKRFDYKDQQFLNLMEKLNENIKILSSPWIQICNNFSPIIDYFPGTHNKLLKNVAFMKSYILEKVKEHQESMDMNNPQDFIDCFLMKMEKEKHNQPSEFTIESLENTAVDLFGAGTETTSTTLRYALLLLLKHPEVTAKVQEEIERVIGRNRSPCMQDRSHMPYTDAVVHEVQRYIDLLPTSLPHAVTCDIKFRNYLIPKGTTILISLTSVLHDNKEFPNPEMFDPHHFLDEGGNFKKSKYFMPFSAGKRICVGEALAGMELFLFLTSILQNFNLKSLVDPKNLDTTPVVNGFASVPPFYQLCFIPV
human CYP2D6, CYP2D6 (gene 1565), sequence (P10635 whole entry, looked up): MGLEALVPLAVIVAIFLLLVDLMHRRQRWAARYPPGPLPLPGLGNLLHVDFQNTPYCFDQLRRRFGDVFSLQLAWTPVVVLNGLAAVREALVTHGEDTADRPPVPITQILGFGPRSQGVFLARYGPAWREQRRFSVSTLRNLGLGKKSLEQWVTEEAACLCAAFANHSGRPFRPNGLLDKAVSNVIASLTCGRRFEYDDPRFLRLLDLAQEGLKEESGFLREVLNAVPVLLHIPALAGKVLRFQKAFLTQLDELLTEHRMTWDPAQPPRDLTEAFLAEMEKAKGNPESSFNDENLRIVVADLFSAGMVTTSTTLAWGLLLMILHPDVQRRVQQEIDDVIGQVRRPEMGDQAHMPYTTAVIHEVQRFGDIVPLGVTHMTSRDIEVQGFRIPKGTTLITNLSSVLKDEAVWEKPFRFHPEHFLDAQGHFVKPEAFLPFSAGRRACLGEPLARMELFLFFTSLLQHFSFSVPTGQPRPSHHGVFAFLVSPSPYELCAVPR
human CYP1A2, CYP1A2 (gene 1544), sequence (P05177 whole entry, looked up): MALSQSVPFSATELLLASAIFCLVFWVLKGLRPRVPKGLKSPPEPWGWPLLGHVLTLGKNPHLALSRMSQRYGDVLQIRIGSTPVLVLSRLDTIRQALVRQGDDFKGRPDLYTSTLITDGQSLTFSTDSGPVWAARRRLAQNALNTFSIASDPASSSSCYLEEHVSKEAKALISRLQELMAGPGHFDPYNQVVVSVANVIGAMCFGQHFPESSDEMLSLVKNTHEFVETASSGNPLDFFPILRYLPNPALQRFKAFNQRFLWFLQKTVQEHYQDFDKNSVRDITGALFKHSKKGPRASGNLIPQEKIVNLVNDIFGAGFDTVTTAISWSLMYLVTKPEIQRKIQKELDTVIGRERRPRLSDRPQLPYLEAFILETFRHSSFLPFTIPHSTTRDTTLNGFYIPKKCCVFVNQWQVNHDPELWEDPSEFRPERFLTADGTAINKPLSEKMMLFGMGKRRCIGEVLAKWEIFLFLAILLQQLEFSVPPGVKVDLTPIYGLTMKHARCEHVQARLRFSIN
human CYP1A1, CYP1A1 (gene 1543), sequence (P04798 whole entry, looked up): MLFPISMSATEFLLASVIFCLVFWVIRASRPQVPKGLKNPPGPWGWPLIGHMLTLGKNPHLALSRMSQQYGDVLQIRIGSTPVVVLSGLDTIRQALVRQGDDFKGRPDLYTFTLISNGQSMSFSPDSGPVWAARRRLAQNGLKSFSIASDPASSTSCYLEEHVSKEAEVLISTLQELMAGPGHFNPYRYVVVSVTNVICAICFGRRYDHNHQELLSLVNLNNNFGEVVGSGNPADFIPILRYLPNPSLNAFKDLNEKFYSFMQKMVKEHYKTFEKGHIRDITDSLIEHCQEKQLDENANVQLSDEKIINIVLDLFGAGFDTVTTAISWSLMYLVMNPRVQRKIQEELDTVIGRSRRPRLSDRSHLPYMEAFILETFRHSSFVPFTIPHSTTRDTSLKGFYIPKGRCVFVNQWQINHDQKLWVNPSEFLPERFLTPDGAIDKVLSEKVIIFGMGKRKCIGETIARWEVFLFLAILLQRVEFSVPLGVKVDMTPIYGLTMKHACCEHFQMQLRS
human CYP2B6, CYP2B6 (gene 1555), sequence (P20813 whole entry, looked up): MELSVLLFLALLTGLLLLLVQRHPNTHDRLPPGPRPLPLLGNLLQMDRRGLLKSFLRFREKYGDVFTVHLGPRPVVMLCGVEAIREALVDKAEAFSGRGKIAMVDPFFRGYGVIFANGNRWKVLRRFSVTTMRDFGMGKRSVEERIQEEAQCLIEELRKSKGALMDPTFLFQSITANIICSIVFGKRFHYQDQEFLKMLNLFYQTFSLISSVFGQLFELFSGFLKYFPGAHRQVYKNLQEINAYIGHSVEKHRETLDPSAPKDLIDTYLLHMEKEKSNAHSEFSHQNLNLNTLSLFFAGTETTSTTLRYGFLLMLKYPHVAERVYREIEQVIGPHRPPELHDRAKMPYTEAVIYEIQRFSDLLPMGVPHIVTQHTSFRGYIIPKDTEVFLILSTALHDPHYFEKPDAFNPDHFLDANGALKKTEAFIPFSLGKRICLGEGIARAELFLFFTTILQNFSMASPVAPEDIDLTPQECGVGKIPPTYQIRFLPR
rat CYP2A1, Cyp2a1 (gene 24894), sequence (P11711 whole entry, looked up): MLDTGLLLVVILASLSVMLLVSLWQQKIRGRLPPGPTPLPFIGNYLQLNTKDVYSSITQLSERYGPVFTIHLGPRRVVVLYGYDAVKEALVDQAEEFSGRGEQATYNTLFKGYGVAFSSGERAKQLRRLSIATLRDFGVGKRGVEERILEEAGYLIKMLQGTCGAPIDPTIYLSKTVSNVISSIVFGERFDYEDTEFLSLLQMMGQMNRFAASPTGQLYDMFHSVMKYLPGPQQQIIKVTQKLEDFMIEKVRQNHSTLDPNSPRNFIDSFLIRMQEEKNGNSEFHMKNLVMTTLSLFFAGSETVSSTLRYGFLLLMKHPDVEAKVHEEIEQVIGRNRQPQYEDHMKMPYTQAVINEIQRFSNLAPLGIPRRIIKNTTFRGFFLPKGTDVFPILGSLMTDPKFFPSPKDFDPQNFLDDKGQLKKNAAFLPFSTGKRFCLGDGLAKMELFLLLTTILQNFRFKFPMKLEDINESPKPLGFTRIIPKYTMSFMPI
human CYP2J2, CYP2J2 (gene 1573), sequence (P51589 whole entry, looked up): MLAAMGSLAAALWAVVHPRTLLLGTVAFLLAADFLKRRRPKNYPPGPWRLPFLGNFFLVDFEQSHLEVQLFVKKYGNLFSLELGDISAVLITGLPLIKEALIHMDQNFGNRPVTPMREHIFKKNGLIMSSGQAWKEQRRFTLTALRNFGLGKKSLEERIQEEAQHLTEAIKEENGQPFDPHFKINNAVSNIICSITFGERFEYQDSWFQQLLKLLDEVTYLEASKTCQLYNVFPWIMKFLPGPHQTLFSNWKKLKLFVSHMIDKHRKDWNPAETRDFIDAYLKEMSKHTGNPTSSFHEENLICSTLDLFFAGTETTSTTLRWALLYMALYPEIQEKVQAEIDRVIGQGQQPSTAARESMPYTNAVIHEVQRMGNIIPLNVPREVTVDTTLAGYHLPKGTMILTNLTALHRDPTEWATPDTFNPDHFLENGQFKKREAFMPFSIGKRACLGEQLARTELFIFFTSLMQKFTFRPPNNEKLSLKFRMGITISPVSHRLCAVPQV

With `O=C1C2CC=CCC2C(=O)N1SC(Cl)(Cl)Cl` (centres undefined), the outcome in [1] and in test [5] was inactive. Further, the AC50 – broadly, the concentration at which the activity in the assay is half-maximal – in test [2] is 32.6 µM (active); in test [3], 25.3 µM (active); in [4], 28.7 µM (active); in test [6], 6.89 µM (active); in test [7] it was 10 µM (active); in test [8], 16 µM (active).

For the molecule `CCOc1cc(C(C)(C)C)ccc1C1COC(c2c(F)cccc2F)=N1` (centres undefined), the AC50 in test [1] is 36.1 µM (active); in test [2], 28.9 µM (active); in test [3] it was 18.6 µM (active); in [4], 11.9 µM (active); in test [8], 7.62 µM (active). Besides, in test [9], the molecule was called inactive.

For the molecule `CN=C=S`, the result in [1], in test [2] and in [5] was inactive. In addition, the AC50 in test [3] is 11.7 µM (active); in test [4], 13.7 µM (active).

`CO/N=C(/C1=NOCCO1)c1ccccc1Oc1ncnc(Oc2ccccc2Cl)c1F`: the AC50 in test [1] was 34.7 µM (active); in [2], 1.98 µM (active); in test [3], 11 µM (active); in test [4], 15.8 µM (active); in test [10], 18.3 µM (active); in [9] it was 0.933 µM (active). For the same molecule, the AC50 in test [8] is 1.41 µM (active); in test [11], 1.57 µM (active).

As for `COc1ccc(-c2ccccc2)cc1NNC(=O)OC(C)C`, the outcome in test [1], in test [2], in test [3], in [4], in test [10] and in [14] was inactive. Also, the AC50 in test [12] is 0.597 µM (active); in test [6] it was 0.956 µM (active); in [9], 0.684 µM (active); in test [13], 0.407 µM (active); in test [7], 1.07 µM (active); in test [8] it was 0.447 µM (active).

As to `CC1(C)C(C=C(Cl)Cl)C1C(=O)OC(C#N)c1cccc(Oc2ccccc2)c1` (centres undefined), the result in test [1], in test [2], in test [3] and in test [5] was inactive. Moreover, the AC50 is 29.4 µM (active) in test [4], 6.07 µM (active) in [14], 12.8 µM (active) in [7] and 7.55 µM (active) in test [8].

Turning to `CCOP(=S)(OCC)Oc1nc(Cl)n(C(C)C)n1`, the result in [1], in test [2], in test [3] and in test [4] was inactive. For the same molecule, the AC50 was 1 µM (active) in [15] and 0.317 µM (active) in test [8].

For `CC1(C)C(C(=O)OC(C#N)c2cccc(Oc3ccccc3)c2)C1(C)C` (centres undefined), the outcome in test [1], in test [2] and in test [7] was inactive. In addition, the AC50 is 26.8 µM (active) in [3], 15.3 µM (active) in test [4] and 13.8 µM (active) in test [8].
